The panel holds about 83,000 compounds, 20% with a hit somewhere; the sample as a whole holds those more often.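 Results are percent growth after 48 hours of single-concentration exposure. 100 means growth as in untreated cells, lower positive values show inhibition; negative values down to -100 show cell death.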 Activity calls are given as the source filed them. The calls were made as follows: active = growth percent below 10; inactive = the rest.
System: HL-60(TB) leukemia
Assay: NCI-60 one-dose screen, 48 h (100 = growth as untreated, 0 = no growth, -100 = all killed)
Settings: 10 µM unless noted

| Structure (SMILES) | growth |
| --- | --- |
| COc1ccc(C(=O)/C=C/c2ccc(OCc3ccc(C)cc3)c(OC)c2)cc1OC | 40.7% (inactive) |
| C=C(C)C(=O)O[C@H]1C[C@@]2(C)OC(=CC2=O)[C@H](C)[C@H](O)[C@H]2OC(=O)C(=C)[C@@H]21 | 14.3% (inactive) |
| O=C(NCCNc1cc(-c2cn(-c3ccccc3)nc2-c2cccc(O)c2)ccn1)Nc1cc(C(F)(F)F)cc(C(F)(F)F)c1 | 97% (inactive) |

— PubChem BioAssay (NCI)
